Screens from PubChem.
Pf apPOL block = Pf-apPOL DNA polymerase inhibition | 210,000 compounds, 0.25% hits | inhibition, % at 10 µM | Recombinant Pf-apPOL, molecular beacon fluorescence, 1.5 h
mHTT CaM bind = disrupts binding of mutant huntingtin to calmodulin; P42858; AlphaScreen His-mHTT/GST-CaM binding, luminescence; inhibition, % at 15 µM; 190,000 compounds, 3.6% hits; AID 1671202
Numbers stand for hits; 0 = inactive; - = no result shown; ! = not confirmed by another sample. The list is not random: actives were taken first. Their share in the collection is about 3.6%. No stated cut-off is given here; in the data, active means inhibition above about 50%; inactive means the rest.

SMILES | Pf apPOL block | mHTT CaM bind
CSc1cccc(NC(=O)N2CCC3(CC2)Nc2ccccc2-n2cccc23)c1 | 0 | 84
COc1ccc(C2CC(c3ccc(F)cc3)=NN2C(=O)CN2CCCCC2C)cc1 (stereo not drawn) | 0 | 0
Cc1ccc(C(=O)Nc2ccc3c(c2)Sc2ncccc2C(=O)N3C)cc1 | 0 | 0
O=[N+]([O-])c1ccc(C2CNC(c3ccccc3)O2)cc1 (stereo not drawn) | 0 | 0
Cc1ccc2ccc(C(Nc3ccccn3)c3ccc(N(C)C)cc3)c(O)c2n1 (stereo not drawn) | 0 | 100.0
CC1Cc2nc(SCC(=O)Nc3ccc(Cl)c(Cl)c3)n(C)c(=O)c2S1 (stereo not drawn) | 0 | 0
O=C1CC(c2ccccc2)CC2=C1C(c1ccc(Br)cc1)Nc1ccccc1N2 (stereo not drawn) | 0 | 79
O=C(c1cccs1)N1CCC(n2cnnc2-c2ccccc2)C1 (stereo not drawn) | 0 | 0
COc1ccccc1S(=O)(=O)NCCc1ccsc1 | 0 | 0
COC(c1cccs1)c1c(C)[nH]c2ccccc12 (stereo not drawn) | 0 | 60
CC1(C(=O)NC2CCCCC2)Cc2ccccc2C(=O)N1Cc1ccco1 (stereo not drawn) | 0 | 0
CCC(=O)N1CCc2c(c(C(=O)NCc3ccc4c(c3)OCO4)nn2C)C1 | 0 | 0
Cc1ccc([N+](=O)[O-])c2c3c([nH]c12)C(=O)CCC3 | 83.0 | 0
O=[N+]([O-])c1ccc2c(c1)OC1(CCCC1)O2 | 0 | 0
COc1ccccc1C1NC(=O)NC(C)=C1C(=O)Nc1ccc(F)c(F)c1 (stereo not drawn) | 0 | 0
O=[N+]([O-])c1ccc(C=NC(CO)(CO)CO)cc1 | 0 | 0
O=C(NCc1ccccc1)C1CCN(c2nnc3ccc(C(F)(F)F)cn23)CC1 | 0 | 0
CC(=O)Nc1nc(C)c(-c2csc(Nc3ccc(C(=O)O)cc3)n2)s1 | 0 | 0
CCn1ccc(C(=O)N2CCCC3(C2)Nc2ccccc2NC3=NCc2ccccc2)n1 (stereo not drawn) | 0 | 0
COc1ccc(C(=O)N2CCC(n3c(-c4ccco4)nc4cccnc43)C2)cc1 (stereo not drawn) | 0 | 0
CC1Cc2ccccc2N1C(=O)Cc1cc(-c2ccco2)on1 (stereo not drawn) | 0 | 0
Fc1ccc(C2Oc3ccc(Cl)cc3C3CC(c4ccco4)=NN32)cc1F (stereo not drawn) | 0 | 82.0
O=c1[nH]c2ccc(N=Cc3cc(Br)cc(Br)c3O)cc2[nH]1 | 0 | 61
CCC(CC)N1CCN(C(=O)c2ccc3[nH]c4c(c3c2)CN(C(=O)C2CCC2)CC4)CC1 | 0 | 0
CC(C)(C)N=C1Nc2ccccc2NC12CCCN(C(=O)c1ccccc1)C2 (stereo not drawn) | 0 | 82
SMILES | Pf apPOL block | mHTT CaM bind
Cc1nnc2sc(SCC(=O)Nc3cccc(C(F)(F)F)c3)nn2c1=O | 0 | 99
Cc1cccc(Cn2c3c(c(C)c2C(=O)NCc2ccccn2)CCCC3)c1 | 0 | 85.8
Cc1ccc(-n2cnc(C(=O)NCc3cccc(F)c3)n2)cc1 | 0 | 0
O=C(O)CSc1cccc2cccnc12 | 0 | 0
O=C(Nc1nc2c(s1)CN(CC(=O)N1CCCc3ccccc31)CC2)c1cnccn1 | 0 | 63
CCc1ccc(OCC(=O)Nc2ccc(OC)cc2OC)cc1 | 0 | 0
CCCCC[C@H](C)N1C[C@H](COCc2ccccc2)Oc2cc(N3CC[C@H](O)C3)ccc2S1(=O)=O | 0 | 96.2
COc1ccccc1-c1nc(C2CCN(C(=O)COc3ccc(C)cc3)CC2)no1 | 0 | 0
Cc1ccc(N2C(=O)NC(=O)/C(=C\c3cn(CC(=O)N4CCOCC4)c4ccccc34)C2=O)cc1 | 0 | 0
c1ccc(-n2ncc3c2-c2[nH]c4ccccc4c2CC3)cc1 | 0 | 93
C=CSc1sc(Cl)c(N(C)Cc2ccccc2)c1[N+](=O)[O-] | 0 | 64.0
C=CCOc1nc2c(c(=O)n(C)c(=O)n2C)n1C | 0 | 100.2!
COc1ccc(C)cc1S(=O)(=O)n1nc(C)cc1C | 0 | 0
COc1ccc(OCC(O)CN2CCN(c3ccc(OC)cc3)CC2)cc1 (stereo not drawn) | 0 | 0
Cc1ccccc1CCNC(=O)c1cc2n(n1)CCCN(Cc1ccc(Cl)cc1)C2=O | 0 | 0
Cc1ccc(-c2nc(C=Nc3ccc(F)cc3)c(O)o2)cc1 | 0 | 0
COc1cccc(NC(=O)C(=O)NCCc2ccc(OC)c(OC)c2)c1 | 0 | 0
CCc1nc(C)nc(N2CCN(C(C)=O)CC2)c1Cc1ccccc1F | 0 | 0
COc1ccc(N=Cc2ccc(Cl)cc2)cc1Cl | 0 | 0
COc1cc(/C=C(\C#N)c2nc3ccccc3[nH]2)c(Br)cc1O | 0 | 0
COc1ccccc1-c1nc(C(=O)NCC(C)C)cs1 | 0 | 0
CCn1c(N2CCC(C(=O)NCc3ccc(OC)cc3)CC2)cc(=O)n(C)c1=O | 0 | 57
Cc1ccc([N+](=O)[O-])cc1N=Cc1nc(-c2ccc(Br)cc2)oc1O | 0 | 0
CC(C)n1c2ccc(Br)cc2c2nc3ccccc3nc21 | 82 | 0
O=C(Nc1cccc(N2CCCN(Cc3cccc(F)c3)C2=O)c1)C1CCC1 | 0 | 0
